# Assay results as given in PubChem BioAssay AID1508600 (Functional Genomics Laboratory (NCATS/FGL), 2020).
# Screen size: about 53,000 sequences; about 3,700 (7%) were called active.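 Rule for the calls: active = gene knockdowns whose robust z-score for IL-1 alpha signal is at least 2 or at most -2, so actives lie on both sides; inactive = the rest.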 Many of the other results were omitted from the sample, so actives are more common in it than they were.
# Assay: Components of the Cytosolic LPS Sensing Pathway: Gene Identification via Genome-wide siRNA Screen
# Conditions: RAW264.7 macrophages, IL-1a HTRF, actives lie on both sides, screened at 100 nM (by protocol), cells primed 5 h with Pam3CSK4 first
# Source text: Non-canonical inflammasome activation by cytosolic LPS is a critical component of the host response to Gram-negative bacterial infection, however we lack a comprehensive understanding of the cellular processes that control this pathway. Here we describe a genome-wide siRNA screen to identify genes regulating the mouse macrophage IL-1 alpha response to cytosolic LPS.
# RAW264.7 cells were maintained in complete DMEM media, comprising DMEM with 4.5 g/L glucose, 10% FBS (Gemini Bio-Products, West Sacramento, CA), 2 mM Glutamine (Lonza) and 20 mM HEPES (Lonza), hereafter complete DMEM.
# The RNAi screen was conducted in 384-well format using the Ambion Silencer Mouse Genome siRNA Library (#4391425), which consists of three unique, nonoverlapping, nonpooled siRNAs for each of 17,000 gene targets. siRNA reagents ([…]) were stamped into 384-well white flat-bottom microplates (Corning, 3570) using a Velocity11 VPrep liquid handling system (Agilent) integrated into a BioCel robotic platform (Agilent) in columns 1-22, leaving columns 23-24 empty for negative (Ambion, Negative control #1) and positive (mouse Casp4) controls, respectively. The median value of each plate's negative control column was used to normalize sample wells, and the positive control was used to assess transfection efficiency and assay performance.
# Lipofectamine RNAiMAX Transfection Reagent ([…]; Invitrogen) was added in […] serum-free, antibiotic-free media to plate wells using a Thermo Scientific Matrix WellMate and Microplate Stacker. Plates were incubated for 45 min at room temperature to allow for the sufficient formation of siRNA-lipid complexes. Cells were seeded at a density of 1x10^4 cells per well in 20 microL media containing 20% (vol/vol) FBS without antibiotics. The final concentration of siRNA in each well was 100 nM. Cells were cultured for 48h at 37 degrees C in 5% CO2 before addition of […] of TLR ligand Pam3CSK4 for 5 hours. The medium was then removed, replaced with […] growth media and cell were transfected with […] of LipidA and TransIT-TKO (Mirus) for 24 hour. At the end of the LipidA treatment, […] of supernatant was transferred to a 384 Greiner Bio-one non-binding low volume plate and […] of IL-1a HTRF reagent (Cisbio, 62MIL1APEH) was added and incubated at room temperature overnight. The plates were read on an EnVision plate reader (PerkinElmer). Cell viability was measured by adding 20ul Cell Titer Glo to the original plate and running a luminescence read on the EnVision. The quantified IL-1a signal for each siRNA gene-targeted well was divided by the median of the negative control wells and multiplied by 100 to achieve a negative control normalized value for each well/siRNA. This normalized value was then used to generate a robust z-score by first taking the log of each value and then by subtracting the median and dividing by the […].
row,Sequence,z-score
1,GGUUUCUGUCCAGAUAAAATT against Ykt6,-0.535 (inactive)
2,GGAGGAAGAAGACUCAGAATT against Prkag2,3.46 (active)
3,CGUCCAAGCAUAUAUGAAATT against Slfn8,1.36 (inactive)
4,GCUGCCACUGGACACAUAATT against 4930591A17Rik,-0.0198 (inactive)
5,GGACUACAUAAGGAAGGUUTT against Ccdc130,1.64 (inactive)
6,GCCACGCAAUAAAGCAUCUTT against Sars,-0.284 (inactive)
7,GGGCUAAGGCGAAAAGACUTT against Msx2,3.24 (active)
8,CGUUUGAUGAGACCAUGUATT against Vwf,-0.459 (inactive)
9,GCAACGUGGUCUAUGAAUUTT against Disp2,-0.694 (inactive)
10,GGAUGUAACAUUUCUUCAATT against Rmi1,0.567 (inactive)
11,GGGAGAGACAGAAAGCUUUTT against Olfr213,1.61 (inactive)
12,GGAAAUGACGACUACCAAGTT against Tspyl4,2.74 (active)
13,GAUCUUCCUGACAGUGGUGTT against Psors1c2,-0.15 (inactive)
14,GGGAACCUUACUGUGUUAUTT against Gpr85,0.477 (inactive)
15,GGCCCAGCAGACAACUUUATT against Sgca,0.797 (inactive)
16,GCCUAUCGAAAAGUCUUGGTT against Adcyap1,0.875 (inactive)
17,GGAUUUUGGCCAAAUUGGUTT against Slc25a30,-2.08 (active)
18,GCUACUUCAUGGAAUCUUCTT against Mrgprb8,-0.668 (inactive)
19,GGUCAUCAGCUCUAUGAGCTT against Fry,0.0787 (inactive)
20,GGAUUUGGAGUAGAUCAAUTT against Tial1,0.638 (inactive)
21,GGGAAAAUAUCUCAUAUCATT against Colec10,-0.944 (inactive)
22,CUGUAUGUUAUCUCUACACTT against Olfr1513,0.469 (inactive)

row,Sequence,z-score
1,GGAUGAUGAAUUCACACACTT against Calr,3.18 (active)
2,ACCUGUGAUGGUGGAGACUTT against AF067061,0.577 (inactive)
3,GGUGCUACUCCAGAUUGACTT against Tbc1d13,0.63 (inactive)
4,GCAUGCCCGUAAUCAAGUGTT against Racgap1,0.104 (inactive)
5,GCUCAACUUGGAAUUGGAGTT against Arhgap29,2.28 (active)
6,CGUAUCAACAUCUCAGAAGTT against Pcbp2,-0.632 (inactive)
7,GGGAUUUUUGAAACUGAAGTT against Glod4,-2.78 (active)
8,GGAGGGACUUACCACAAGGTT against Timeless,0.282 (inactive)
9,GGUUUUGAGAUUGAAAGAATT against Myof,-0.344 (inactive)
10,GGUAAAAAGGGUGUGUACUTT against Pdzk1,0.00178 (inactive)
11,GGUAAAUGGUUUAACUACGTT against Tmem117,-0.68 (inactive)
12,CGAGAAUUCCUUGCUCUAATT against Mgat4a,0.194 (inactive)
13,GCUACAGGGAAGUAUUGAATT against Apc,2.05 (active)
14,GGCUAAUACAUAAAGUAGUTT against 4930515G01Rik,0.452 (inactive)
15,CGGGCUCUUGUAGAUUUCATT against Ccdc86,3.22 (active)
16,GGGCAAGCCACUCAUGUUGTT against Me2,-0.997 (inactive)
17,GGUUCUGAUAUACGUGUUUTT against Rraga,0.057 (inactive)
18,GCCUAAAAAGAGUGGGUCATT against Mllt1,-2.73 (active)
19,GGUGAACUUUACCUUCAACTT against Mov10,0.867 (inactive)
20,GGAGGAUGCAAUUUUUAACTT against Sult1e1,0.771 (inactive)
21,GGUGUUUUCUGUGUAACCATT against Tlx1,-0.843 (inactive)
22,GGAGCACAGUUUUGGUGCUTT against Olfr576,1.82 (inactive)

row,Sequence,z-score
1,GGCAAGGACUCCAAGGACATT against Wdr45,-1.31 (inactive)
2,GGCAACUUUAUACACAAACTT against Vmn1r13,-0.283 (inactive)
3,CGUGUCAUACAGGUGUGGUTT against Lhx8,2.11 (active)
4,CCAUUCCAGUUAUGUCAAUTT against Pus3,-1.06 (inactive)
5,CGUUCAUAUAGAGAACUGUTT against Naip1,0.699 (inactive)
6,GCCGGAAUCAAGAUUAUCATT against Foxm1,-2.04 (active)
7,GGAGCAGAAGUCAAUCAGGTT against Myo1b,0.419 (inactive)
8,GGUCUCGAAUGUAUGGUGCTT against Bicc1,1.14 (inactive)
9,GGAGACUCCAACUACUUCATT against Sycp1,1.23 (inactive)
10,GCUCAUGUCAGGAGAGAGUTT against Ocel1,-2.41 (active)
11,GCCAAUCUGGUGAUACUUCTT against Vmn1r71,-1.64 (inactive)
12,CCUGAUGGGUUACCUAUGCTT against Col25a1,-0.379 (inactive)
13,GGCAGAUGGUAUCAGCUGUTT against Cd248,-1.11 (inactive)
14,GGAGAACAAGAUCUUACAGTT against Cby2,-0.703 (inactive)
15,CGAGUGUUGAAUAUUGUGATT against Gpr65,0.158 (inactive)
16,GGCAACUGUGUUCUCACGATT against Ddx58,-1.22 (inactive)
17,GGCUCUCAUUGAUGCAUGUTT against Cpeb4,-0.264 (inactive)
18,CCAUUUUUGCUCAAUUUGCTT against Eif1ax,-0.943 (inactive)
19,GGCAUACCGAAAGUUAGCCTT against Dnaja2,-0.724 (inactive)
20,CCAAUAUCUCCAAAUAGAATT against Atp8b1,-0.974 (inactive)
21,CCUCUUAUUCAGAAUGUCCTT against Bnc2,0.451 (inactive)
22,GCCCAAGGUAACAACAAGCTT against Rtn4r,1.28 (inactive)

row,Sequence,z-score
1,GGUUAUUGAUGUGACGAUGTT against Rem2,1.36 (inactive)
2,GGGAGCAAAUGUAAUUUAUTT against Tbpl1,0.842 (inactive)
3,GCUACUCAUUUAGCAGAGATT against Olfr76,-0.887 (inactive)
4,GGAGAAAGCAAGGAUAAUCTT against Rgs20,0.562 (inactive)
5,GGAGCUGAAGAUCAAGGAGTT against Pkn3,-0.849 (inactive)
6,GGGAAAUCAGAUAAAGCCCTT against Myl12a,0.874 (inactive)
7,GGCUUGCAUCAAUAAAGAATT against Adam33,0.0554 (inactive)
8,CGUGGAAGACAUACAACCCTT against Tmem181a,3.03 (active)
9,GCAAUUAGUAUCUAUUACCTT against Txndc17,-0.448 (inactive)
10,GGACAUGGUCCUUCCUAAATT against Arl8b,0.944 (inactive)
11,GGCUUUUGAAAAGUUCACATT against Rnf32,-2.05 (active)
12,GGACAUUGUCACAUCAUUCTT against Slc2a6,1.64 (inactive)
13,GCACUUUAAGAUCAACCGGTT against Bcar3,0.521 (inactive)
14,GGUGUUUGUUUCUAACUUCTT against Glcci1,-0.434 (inactive)
15,CCACUACAACAACACUUAUTT against Keg1,0.84 (inactive)
16,GGAAGAAAAGACUUAUCGUTT against Jkamp,-0.663 (inactive)
17,CCACUAAUAGUCGUAGAAUTT against Dand5,0.535 (inactive)
18,GCUGUAUGGGAAGGGUUACTT against Tsen2,0.829 (inactive)
19,GGUGGACUUCAUGUAGAUUTT against Eif3m,-1.07 (inactive)
20,CCUUGAGUGAAAGAAUUGATT against Tmprss11d,-0.609 (inactive)
21,GGUGAAAGACCAUUUAUUUTT against Zxdc,0.657 (inactive)
22,GGUACGACUUGGAAGAAAUTT against Rock2,-0.415 (inactive)

row,Sequence,z-score
1,CGGUUAAAAGCCCUCAGCATT against Olfr592,-1.41 (inactive)
2,GCUACUGCACAAAGUUACGTT against Ankrd36,-0.0351 (inactive)
3,GGAAACAUCUUGUUGAAGATT against BC106179,0.361 (inactive)
4,GUUCCCGUUCUACGAGAAGTT against Foxl2,1.22 (inactive)
5,GUCCUAAAACGAGUGAGAGTT against Trib3,-0.793 (inactive)
6,GGCUGGUGUAAUCGAAACATT against Ttc39c,0.0501 (inactive)
7,GGAUGAAGAACUCAGAGUGTT against Slc66a2,-1.24 (inactive)
8,ACUAUGGUUGGUUCAAACGTT against Acat2,-1.23 (inactive)
9,GCUAAUCCCAUCUCGUCCUTT against 3110009E18Rik,1.15 (inactive)
10,CGAAAAGGUGGACUUUUAGTT against Rnf4,-0.545 (inactive)
11,GGACAGAUAGGAUUAGAGATT against Igfbp5,0.215 (inactive)
12,GGAAACAGCACAACAAACGTT against Adam26a,2.93 (active)
13,CCUUGGACUAUGGCAAAAATT against Neurod6,0.418 (inactive)
14,GUCAGAACCAUAGCCAUGATT against Vmn1r202,-0.623 (inactive)
15,CCUAGAAGCUAAUUACCAATT against Saa4,-0.946 (inactive)
16,GGAUAACACCACCAACUAUTT against Akap8l,0.456 (inactive)
17,GCCGUAGAUUUCCUUGAGUTT against Isca1,-0.0435 (inactive)
18,GGAGGGAAUGAAAAGUCAATT against Stard7,2.09 (active)
19,GGCGAAAAAGAACUUCUCCTT against Prrx1,-2.17 (active)
20,GAGUGAGAAAGCCAGAGACTT against Acaa1a,0.188 (inactive)
